Structures are written as SMILES. Some compounds were tested as several samples or in several runs, with calls that do not always agree. Active and inactive are the calls of the source. Where a call stands in place of a potency, no number is given. Calls follow the shape of the dose curve; as a rule, active = well fitted activation curve with a large enough effect in the repeat runs; inconclusive = weak or mixed curves; inactive = flat fitted curve, though single readings scatter.
Potency is read from the fitted curve at half-maximal effect.

A short description of the experiment: A CellTox Green Cytotoxicity Assay to monitor cytotoxicity in HepG2 cells - 0 hour (AID 1224882). Also: nearly all actives have a fitted effect of over 35% in size. The settings on record: CellTox Green fluorescence; series mostly up to 76.8 µM; cytotoxicity: at the top concentration. The text has this: National Center for Advancing Translational Sciences [NCATS]
NIH Chemical Genomics Center [NCGC]
U.S. Environmental Protection Agency [EPA]
National Institutes of Environmental Health Sciences [NIEHS]
National Toxicology Program [NTP]
Cell-based models are critical for drug discovery. Determining the natural cytotoxic effects resulting from test compounds is an essential research activity. A CellTox Green Cytotoxicity Assay to monitor cytotoxicity in real time of continues cell culture during 40 hours of the compound treatment was used to screen Tox21 10K library compounds in HepG2 cells. CellTox Green Cytotoxicity Assay is a nonlytic, homogeneous, biofluorescent method to measure cytotoxicity in cell culture after experimental manipulation. The assay system uses a proprietary asymmetric cyanine dye that is excluded from viable cells but preferentially stains the dead cell's DNA. […] Viable cells produce no appreciable increases in fluorescence. Therefore, the fluorescence signal produced by the binding interaction with dead cell DNA is proportional to cytotoxicity.
The mixture of HepG2 cell suspension and reagents were dispensed at 600cells/6 ul/well in 1536-well tissue culture treated black solid bottom plates using a Multidrop dispenser. After the assay plates were incubated at a 37 C/5% CO2 incubator for 5 hours, 23 nL of compounds dissolved in DMSO, positive and negative controls was transferred to the assay plate by a pintool work station. The plates were incubated at 37 C for 40 hours. The fluorescence intensity were measured at 0h, 8h, 16h, 24h, 32h and 40h time points using ViewLux plate reader during compound treatment.
Take `CN(C)CCC=C1c2ccccc2CCc2ccccc21`: the Potency result was “inactive”.

For `Cc1ncc[nH]1`, the Potency result was “inactive”.

Regarding `CC1=CCC(C(C)(C)O)CC1` (stereo not given), the Potency entry was “inactive”.

Turning to `CCCc1c(OCCCCc2nn[nH]n2)ccc(C(C)=O)c1O`, the Potency entry is “inactive”.

In the case of `Cc1ccc2c(n1)Oc1ccc(C(C)C(=O)OCC(=O)N(C)C)cc1C2` (stereo not given), the Potency entry was “inactive”.

`Nc1ncn([C@@H]2O[C@H](CO)[C@@H](O)[C@H]2O)c(=O)n1`: the Potency result is “inactive”.

Consider `NNc1ccc(C(=O)O)cc1`, for which the Potency entry is “inactive”.

Regarding `CC(C)OB(OC(C)C)OC(C)C`, the Potency result is “inactive”.

As for `O=C(/C=C/C=C/c1ccc2c(c1)OCO2)N1CCCCC1`, the Potency result was “inactive”.

Take `O=[N+]([O-])c1ccc2c(c1)Cc1ccccc1-2`: the Potency entry is “inactive”.

For `C[C@]12CCC(=O)C=C1CC[C@@H]1[C@@H]2C(=O)C[C@@]2(C)[C@H]1CC[C@]2(O)C(=O)CO`, the Potency result is “inactive”.

For the compound `COC(=O)Nc1nc2ccc(S(=O)c3ccccc3)cc2[nH]1` (stereo not given), the Potency result is “inactive”.

For `COC(C)COC(C)COC(C)CO` (stereo not given), the Potency entry is “inactive”.

In the case of `C/C=C/C(=O)O`, the Potency entry was “inactive”.

In the case of `OCCO`, the Potency entry is “inactive”.

For `CC(=O)CC/C=C(\C)CCC=C(C)C`, the Potency entry was “inactive”.

With `Cc1c(C(N)=O)cc([N+](=O)[O-])cc1[N+](=O)[O-]`, the “cytotoxicity” value was -1.9% (inactive).

As to `O=CCCCC=O`, the Potency result is “inactive”.

Consider `Cc1ccc(C(=O)c2cc(O)c(O)c([N+](=O)[O-])c2)cc1`, for which the Potency entry was “inactive”.

With `CC(C)Oc1ccc2c(=O)c(-c3ccccc3)coc2c1`, the Potency entry was “inactive”.

With `CNCCCC12CCC(c3ccccc31)c1ccccc12`, the Potency entry is “inactive”.

With `O=P(O)(O)O`, the Potency result was “inactive”.

`CCOC(=O)C(C#N)=C(c1ccccc1)c1ccccc1`: the Potency result was “inactive”.

`CCC(C)c1ccccc1O` (stereo not given): the Potency entry is “inactive”.

In the case of `C=C(C)C1CC=C(C)CC1` (stereo not given), the Potency entry was “inactive”.

Take `COC(=O)c1ccccc1`: the Potency entry was “inactive”.

As for `O=S(=O)(O)c1ccc(O)cc1`, the Potency result is “inactive”.

For the compound `C=C(C)C(=O)OCCOC(=O)C(=C)C`, the Potency result was “inactive”.

As for `CCCCOCCOCCOCCO`, the Potency entry was “inactive”.

For `CCCCCCCCCC(=O)OC`, the Potency entry was “inactive”.

Take `c1ccncc1`: the Potency entry is “inactive”.

Take `O=C(Nc1ccc(Cl)cc1)Nc1ccc(Cl)c(Cl)c1`: the Potency entry is “inactive”.

For `CN1C(C(=O)Nc2ccccn2)=C(O)c2ccccc2S1(=O)=O`, the Potency result was “inactive”.

In the case of `Cn1cnc([N+](=O)[O-])c1Sc1ncnc2nc[nH]c12`, the “cytotoxicity” value is -2.35% [at 35.3 µM] (inactive).

As for `COc1cccc2c1C(=O)c1c(O)c3c(c(O)c1C2=O)C[C@@](O)(C(=O)CO)C[C@@H]3O[C@H]1C[C@H](N)[C@H](O)[C@H](C)O1`, the Potency result was “inactive”.

As to `CC(=O)Oc1ccccc1C(=O)Nc1ncc([N+](=O)[O-])s1`, the Potency entry was “inactive”.

`C[C@]12CC[C@H]3[C@@H](CCC4=CC(=O)CC[C@@]43C)[C@@H]1CC[C@@H]2C(=O)CO`: the Potency result was “inactive”.

For the compound `CC(C)CC(C)(O)C#CC(C)(O)CC(C)C` (stereo not given), the Potency result was “inactive”.

Turning to `Nc1ccccc1N`, the Potency was 50.1 µM (active) and inactive.

Regarding `C#C[C@]1(O)CC[C@H]2[C@@H]3CCc4cc(OC)ccc4[C@H]3CC[C@@]21C`, the Potency entry was “inactive”.

(Values after PubChem BioAssay (Tox21).)
